Where two headings read alike, the source gives them in different places.
Legend:
Design in all cases: species or system human, MV4-11 + K-562 + COLO205 + SK-N-BE2 + OVCAR-8
ADRBK1 = settings: read-out: apparent Kd, compound concentrations: 100 nM and 1000 nM (sheet 'Samples'), n = 1
AKT1 = settings: read-out: apparent Kd; compound concentrations: 100 nM and 1000 nM (sheet 'Samples'), CATDS: 4.8230371724731401E-2; n = 1
AKT2 = settings: read-out: apparent Kd; compound concentrations: 100 nM and 1000 nM (sheet 'Samples'), CATDS: 6.0440208262816403E-2; n = 1
CDK6 = settings: read-out: apparent Kd; compound concentrations: 100 nM and 1000 nM (sheet 'Samples'), CATDS: 5.1522031717759098E-2; n = 1
FLT3 = settings: read-out: apparent Kd; compound concentrations: 100 nM and 1000 nM (sheet 'Samples'), CATDS: 6.2638012545430999E-2; n = 1
HSP90B1 = settings: read-out: apparent Kd; compound concentrations: 100 nM and 1000 nM (sheet 'Samples'), CATDS: 7.7391071706101697E-2; n = 1
IARS = settings: read-out: apparent Kd; compound concentrations: 100 nM and 1000 nM (sheet 'Samples'), CATDS: 5.4756501565327097E-2; n = 1
MAP2K1 = settings: read-out: apparent Kd; compound concentrations: 100 nM and 1000 nM (sheet 'Samples'), CATDS: 5.5357684673120397E-2; n = 1
MAP2K2 = settings: read-out: apparent Kd; compound concentrations: 100 nM and 1000 nM (sheet 'Samples'), CATDS: 6.2527819701534898E-2; n = 1
MAPK14 = settings: read-out: apparent Kd; compound concentrations: 100 nM and 1000 nM (sheet 'Samples'), CATDS: 6.9601617206552405E-2; n = 1
MAPKAPK2 = settings: read-out: apparent Kd; compound concentrations: 100 nM and 1000 nM (sheet 'Samples'), CATDS: 5.3693102707434E-2; n = 1
MDN1 = settings: read-out: apparent Kd; compound concentrations: 100 nM and 1000 nM (sheet 'Samples'), CATDS: 0.23126444967608101; n = 1
NNT = settings: read-out: apparent Kd; compound concentrations: 100 nM and 1000 nM (sheet 'Samples'), CATDS: 4.6645770981233098E-2; n = 1
NQO1 = settings: read-out: apparent Kd; compound concentrations: 100 nM and 1000 nM (sheet 'Samples'), CATDS: 6.3403997272240303E-2; n = 1
PYGL = settings: read-out: apparent Kd; compound concentrations: 100 nM and 1000 nM (sheet 'Samples'), CATDS: 4.60061770009558E-2; n = 1
RIOK2 = settings: read-out: apparent Kd; compound concentrations: 100 nM and 1000 nM (sheet 'Samples'), CATDS: 4.9711958169324999E-2; n = 1
VDAC3 = settings: read-out: apparent Kd; compound concentrations: 100 nM and 1000 nM (sheet 'Samples'), CATDS: 5.6878291770418803E-2; n = 1
AKT3 = settings: read-out: apparent Kd; compound concentrations: 100 nM and 1000 nM (sheet 'Samples'), CATDS: 1.9200970976664199E-2; n = 1
CDC42BPA = settings: read-out: apparent Kd; compound concentrations: 100 nM and 1000 nM (sheet 'Samples'), CATDS: 2.9889506530370698E-2; n = 1
CDC42BPB = settings: read-out: apparent Kd; compound concentrations: 100 nM and 1000 nM (sheet 'Samples'), CATDS: 7.2209321727509101E-2; n = 1
CDC42BPG = settings: read-out: apparent Kd; compound concentrations: 100 nM and 1000 nM (sheet 'Samples'), CATDS: 5.7260921277851103E-2; n = 1
CDKL5 = settings: read-out: apparent Kd; compound concentrations: 100 nM and 1000 nM (sheet 'Samples'), CATDS: 3.0884187274208798E-2; n = 1
CHEK1 = settings: read-out: apparent Kd; compound concentrations: 100 nM and 1000 nM (sheet 'Samples'), CATDS: 4.9980963828105997E-2; n = 1
JAK2 = settings: read-out: apparent Kd; compound concentrations: 100 nM and 1000 nM (sheet 'Samples'), CATDS: 2.4440515668024899E-2; n = 1
NUAK1 = settings: read-out: apparent Kd; compound concentrations: 100 nM and 1000 nM (sheet 'Samples'), CATDS: 4.1044446827870798E-2; n = 1
NUAK2 = settings: read-out: apparent Kd; compound concentrations: 100 nM and 1000 nM (sheet 'Samples'), CATDS: 3.8421609760156301E-2; n = 1
PKN1 = settings: read-out: apparent Kd; compound concentrations: 100 nM and 1000 nM (sheet 'Samples'), CATDS: 3.7942588141146198E-2; n = 1
PKN2 = settings: read-out: apparent Kd; compound concentrations: 100 nM and 1000 nM (sheet 'Samples'), CATDS: 2.7249776498222002E-2; n = 1
PKN3 = settings: read-out: apparent Kd; compound concentrations: 100 nM and 1000 nM (sheet 'Samples'), CATDS: 1.9288035237500001E-2; n = 1
PRKAA1 = settings: read-out: apparent Kd; compound concentrations: 100 nM and 1000 nM (sheet 'Samples'), CATDS: 2.2574550296483802E-2; n = 1
PRKAA2 = settings: read-out: apparent Kd; compound concentrations: 100 nM and 1000 nM (sheet 'Samples'), CATDS: 1.9838935716802002E-2; n = 1
PRKACA = settings: read-out: apparent Kd; compound concentrations: 100 nM and 1000 nM (sheet 'Samples'), CATDS: 9.6222688341774595E-2; n = 1
PRKACB = settings: read-out: apparent Kd; compound concentrations: 100 nM and 1000 nM (sheet 'Samples'), CATDS: 7.2959241198541205E-2; n = 1
PRKAG1 = settings: read-out: apparent Kd; compound concentrations: 100 nM and 1000 nM (sheet 'Samples'), CATDS: 2.1564965270821398E-2; n = 1
PRKAG2 = settings: read-out: apparent Kd; compound concentrations: 100 nM and 1000 nM (sheet 'Samples'), CATDS: 2.8394039575996899E-2; n = 1
PRKCA = settings: read-out: apparent Kd; compound concentrations: 100 nM and 1000 nM (sheet 'Samples'), CATDS: 4.1441031849898502E-2; n = 1
PRKCB = settings: read-out: apparent Kd; compound concentrations: 100 nM and 1000 nM (sheet 'Samples'), CATDS: 3.5643049371418899E-2; n = 1
PRKCD = settings: read-out: apparent Kd; compound concentrations: 100 nM and 1000 nM (sheet 'Samples'), CATDS: 5.5614379812914103E-2; n = 1
PRKCQ = settings: read-out: apparent Kd; compound concentrations: 100 nM and 1000 nM (sheet 'Samples'), CATDS: 6.3184001345655702E-2; n = 1
PRKD2 = settings: read-out: apparent Kd; compound concentrations: 100 nM and 1000 nM (sheet 'Samples'), CATDS: 1.9916010120102301E-2; n = 1
PRKG1 = settings: read-out: apparent Kd; compound concentrations: 100 nM and 1000 nM (sheet 'Samples'), CATDS: 8.1540237220624201E-2; n = 1
PRKX = settings: read-out: apparent Kd; compound concentrations: 100 nM and 1000 nM (sheet 'Samples'), CATDS: 3.8731961225305901E-2; n = 1
ROCK1 = settings: read-out: apparent Kd; compound concentrations: 100 nM and 1000 nM (sheet 'Samples'), CATDS: 7.2769225266658799E-2; n = 1
ROCK2 = settings: read-out: apparent Kd; compound concentrations: 100 nM and 1000 nM (sheet 'Samples'), CATDS: 5.7736516058252897E-2; n = 1
RPS6KA5 = settings: read-out: apparent Kd; compound concentrations: 100 nM and 1000 nM (sheet 'Samples'), CATDS: 2.03243213098795E-2; n = 1
RPS6KB1 = settings: read-out: apparent Kd; compound concentrations: 100 nM and 1000 nM (sheet 'Samples'), CATDS: 4.2911282581945501E-2; n = 1

Q: Which results are given for Cc1ccc(NC(=O)Nc2cc(C(C)(C)C)nn2-c2ccccc2)cc1 [GSK1014915A]?
A: potency estimated from few doses (ADRBK1; CATDS: 5.8321770731493798E-2): 1290 nM; potency estimated from few doses (AKT1): 2030 nM; potency estimated from few doses (AKT2): 1190 nM; potency estimated from few doses (CDK6): 1710 nM; potency estimated from few doses (FLT3): 1110 nM; potency estimated from few doses (HSP90B1): 749 nM; potency estimated from few doses (IARS): 1480 nM; potency estimated from few doses (MAP2K1): 1440 nM; potency estimated from few doses (MAP2K2): 1110 nM; potency estimated from few doses (MAPK14): 906 nM; potency estimated from few doses (MAPKAPK2): 1550 nM; potency estimated from few doses (MDN1): 156 nM; potency estimated from few doses (NNT): 2220 nM; potency estimated from few doses (NQO1): 1080 nM; potency estimated from few doses (PYGL): 2310 nM; potency estimated from few doses (RIOK2): 1870 nM; potency estimated from few doses (VDAC3): 1360 nM

Q: Which results are given for COc1ccc(O)c(C(=O)c2ccc(C(=O)N[C@@H]3CCCNC[C@H]3NC(=O)c3ccncc3)cc2)c1F.Cl [RO4367842-001]?
A: potency estimated from few doses (ADRBK1; CATDS: 2.1593661333857501E-2): 587 nM; potency estimated from few doses (AKT3): 1460 nM; potency estimated from few doses (CDC42BPA): 129 nM; potency estimated from few doses (CDC42BPB): 17.2 nM; potency estimated from few doses (CDC42BPG): 25.7 nM; potency estimated from few doses (CDKL5): 115 nM; potency estimated from few doses (CHEK1): 33.5 nM; potency estimated from few doses (JAK2): 294 nM; potency estimated from few doses (NUAK1): 51.7 nM; potency estimated from few doses (NUAK2): 60.9 nM; potency estimated from few doses (PKN1): 62.9 nM; potency estimated from few doses (PKN2): 182 nM; potency estimated from few doses (PKN3): 1400 nM; potency estimated from few doses (PRKAA1): 448 nM; potency estimated from few doses (PRKAA2): 1090 nM; potency estimated from few doses (PRKACA): 11.1 nM; potency estimated from few doses (PRKACB): 17 nM; potency estimated from few doses (PRKAG1): 592 nM; potency estimated from few doses (PRKAG2): 155 nM; potency estimated from few doses (PRKCA): 50.5 nM; potency estimated from few doses (PRKCB): 74.4 nM; potency estimated from few doses (PRKCD): 27.2 nM; potency estimated from few doses (PRKCQ): 21.6 nM; potency estimated from few doses (PRKD2): 1050 nM; potency estimated from few doses (PRKG1): 14.2 nM; potency estimated from few doses (PRKX): 59.6 nM; potency estimated from few doses (ROCK1): 17 nM; potency estimated from few doses (ROCK2): 25.4 nM; potency estimated from few doses (RPS6KA5): 897 nM; potency estimated from few doses (RPS6KB1): 46.5 nM

Reference: paper PMC11062922 (Nature Chemical Biology, 2023)
